# Laboratory results: PubChem BioAssay
# Values without a mark were called inactive. The source made the active and inactive calls.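 Rule for the calls: active = growth inhibition above 50% at the single 2 µM test dose, taken to imply half-maximal potency below 2 µM; inactive = the rest.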
# Assay: antimalarial activity against Dd2 strain (AID 2302);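 note: 0% = DMSO untreated growth and 100% = chloroquine plus artemisinin killed control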
# Conditions: P. falciparum Dd2 in RBCs, LDH growth readout, 72 h; at 2 µM; active compounds read high
row,SMILES,growth inhibition
1,CN(CCCCCN1CCC(NC(=O)Nc2ccc(C(F)(F)F)cc2)C1)C(=O)/C=C/c1ccc(Cl)c(Cl)c1 (centres undefined),11%
2,O=[N+]([O-])c1cccc(CNCC2CCN(Cc3ccc4ccccc4c3)CC2)c1,42%
3,CCCCCCN1CCC(CNCc2cccc([N+](=O)[O-])c2)CC1,15%
4,COc1ccc(-c2nonc2NC(=O)c2ccc(OC(C)C)cc2)cc1OC,99% (active)
5,CN1CCN(CC(O)CNC(=O)Nc2ccc(Cl)cc2)CC1 (centres undefined),98% (active)
6,CCN(CC)S(=O)(=O)n1ncc2c3c(N)nc(N)nc3ccc21,16%
7,CCNc1cc(C(=O)N[C@@H](Cc2ccccc2)[C@H](O)CNC23CC4CC(CC(C4)C2)C3)cc(N2CCCCS2(=O)=O)c1,99% (active)
8,Cn1cncc1-c1ccc2ncnc(Nc3ccc4c(cnn4Cc4ccccc4)c3)c2c1,99% (active)
9,CNC(=O)c1cc(NCCCNCc2ccc(Cl)c(C(F)(F)F)c2)nc2ccccc12,7%
10,O=C(N[C@@H](Cc1ccccc1)C(=O)NCCN1CCCCC1)c1ccc(O)c(-c2cccc(C(F)(F)F)c2)c1,3%
11,CN(C)CCNCc1ccc(-c2cccc(-c3nc4ccccc4[nH]3)c2)cc1,63% (active)
12,Cc1cc(N[C@@H](Cc2ccccc2)C(=O)Nc2ccccc2)nc(NCCc2ccc(F)cc2)n1,81% (active)
13,CC(=O)Nc1nc(C(=O)Nc2cccc(-c3cccc(-c4nc5c(C)cccc5[nH]4)c3)c2)cs1,94% (active)
14,O=C(Nc1ccc(-c2csc3nccn23)cc1)c1ccc(Cl)cc1,50% (active)
